Compound activity from PubChem.
Only some compounds are listed: those with a hit (about 2% of all), similar ones and a draw of the others.
PKA-R1A activ – activators of PKA-R1A holoenzyme, primary screen, biochemical, fluorescence polarization, Cy5-IP20, bovine R1A, mouse PKAc; activation, % at 11.4 µM; PKA-R1A dissociation; scaled: DMSO 0%, 113 µM cGMP 100%; hit rate 0.083% among 340,000; cAMP-dependent protein kinase type I-alpha regulatory subunit (Bos taurus) + …;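 active = percent activation above the mean of all tested compounds plus 3 SD, cut at about 19% in these data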;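 also: higher means more PKAc released from R1A so a rise in polarization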
Mot1-301 SUMO – yeast Mot1-301 growth rescue at high temperature, primary screen, SUMOylation pathway inhibitor project, S. cerevisiae, ATP luminescence, 38.5C; hit rate 1% among 320,000; growth rescue, % at 18.8 µM; S. cerevisiae Mot1-301 growth rescue; percent above DMSO median, 100 means doubled;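 active = every valid replicate shows activation above 250% relative to neutral control wells; inactive = the rest, any valid replicate at or below 250%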;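 also: OY570 slx delta 5 strain wells were the positive control but not used for scaling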
PKA-R2B activ – activators of PKA-R2B holoenzyme, primary screen, biochemical, fluorescence polarization, Cy5-IP20, human; cAMP-dependent protein kinase catalytic subunit beta (Homo sapiens) + cAMP-dependent …; PKA-R2B holoenzyme dissociation; R2B truncated from residue 108, S112A mutant; 0% DMSO only, 100% 113 µM cGMP; activation, % at 11.4 µM; hit rate 0.079% among 340,000; AID 504700, 2011;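 active = activation above a cutoff set at the mean over all compounds plus 3 SD, cut at about 18% in these data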;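 also: higher means more holoenzyme dissociation and a rise in polarization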
Target sequence (P31323 whole entry, looked up, other chains not shown, the tested form may be a part): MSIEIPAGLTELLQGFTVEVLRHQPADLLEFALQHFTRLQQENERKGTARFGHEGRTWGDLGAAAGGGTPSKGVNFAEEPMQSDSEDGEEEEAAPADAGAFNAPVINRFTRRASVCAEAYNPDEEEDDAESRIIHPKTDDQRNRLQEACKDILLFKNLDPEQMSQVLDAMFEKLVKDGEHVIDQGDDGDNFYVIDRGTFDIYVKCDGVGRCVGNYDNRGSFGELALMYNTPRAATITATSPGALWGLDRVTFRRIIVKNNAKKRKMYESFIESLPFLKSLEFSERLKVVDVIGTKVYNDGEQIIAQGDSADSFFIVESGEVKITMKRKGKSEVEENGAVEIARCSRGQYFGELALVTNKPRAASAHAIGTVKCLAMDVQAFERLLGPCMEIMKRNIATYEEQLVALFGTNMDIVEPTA
MsrA inhibitor – bovine MsrA enzyme inhibitors, primary screen, biochemical, absorbance, HTS; Methionine sulfoxide reductase A (Bos taurus); hit rate 0.75% among 360,000; inhibition, % at 15.5 µM; purified bovine MsrA, absorbance read-out; AID 651718, 2012; in the data active = inhibition above about 4.5%;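 also: 0% = vehicle wells with enzyme and 100% = reference inhibitor wells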
bovine MsrA act – bovine MsrA enzyme activators, primary screen, biochemical, absorbance, HTS; Methionine sulfoxide reductase A (Bos taurus); purified bovine MsrA, absorbance read-out; activation, % at 10.6 µM; hit rate 0.3% among 360,000; AID 602163, 2012; in the data active = activation above about 7.5%;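 also: 0% = vehicle and 100% = reference activator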
MsrA activ conf – bovine MsrA activators, retest, confirmation, biochemical, absorbance, HTS. purified bovine MsrA, absorbance read-out. activation, % at 10.6 µM. AID 602270, 2012. hit rate 12% among 1,000. shares compounds with bovine MsrA act; in the data active = activation above about 4%;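 also: enzyme coupled to thioredoxin and thioredoxin reductase with NADPH; 0% = vehicle wells and 100% = reference activator wells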
* = called active by the depositor; · = not tested or not shown.

SMILES	PKA-R1A activ	Mot1-301 SUMO	PKA-R2B activ	MsrA inhibitor	bovine MsrA act	MsrA activ conf
Cc1cccc(C)c1-n1nnnc1-c1nc2cc(Br)ccc2[nH]c1=O	·	·	·	-1	8.0*	2
CCN(C(=O)COC(=O)CCC(=O)c1ccc(Cl)cc1)c1c(N)n(Cc2ccccc2)c(=O)[nH]c1=O	-15	·	-5	0	7.7*	-2
C[C@@H]1CN([C@H](C)CO)S(=O)(=O)c2ccc(C#Cc3ccccc3)cc2O[C@H]1CN(C)C(=O)Nc1ccc2c(c1)OCO2	5	·	1	1	-10	·
CCc1ccccc1NC(=O)CCN1C(=O)c2ccccc2C1=O	-4	0	-13	-2	-10	·
CCCn1c(=O)c2ccccc2n2c(SCC(=O)c3ccccc3)nnc12	-1	7	-2	0	12*	-3
COc1ccc(S(=O)(=O)Nc2cc(C)c(O)c(S(=O)(=O)c3ccccc3)c2)cc1	-11	-10	-4	0	9.3*	1
O=C(CNc1ccc2ccccc2c1)N/N=C/c1ccc([N+](=O)[O-])o1	-5	-4	-7	2	8.3*	-1
CCCNC(=O)c1cn(CC)c2cc(N3CCN(C)CC3)c(F)cc2c1=O	4	1	-11	0	-4	·
COc1cccc(C(=O)N2CCC[C@@H]2C(=O)N2CCC[C@H]2C(=O)NCc2ccccc2)c1	·	·	·	0	·	·
NC1=C(Cl)C(=O)c2ccccc2C1=O	-2	·	-8	-1	18*	12*
O=C(NC1CC1)C1=C[C@H](c2ccc(Br)cc2)C[C@H](OCc2ccc(CO)cc2)O1	-4	5	-4	1	-3	·
Cc1cccc(NC(=O)C2(C)CC3c4ccccc4C2c2ccccc23)c1 (stereo not given)	-1	-8	-10	0	8.9*	0
O=C(NCc1ccccc1)[C@@H]1CCCN1C(=O)[C@H]1CCCN1C(=O)c1ccccc1	·	·	·	0	·	·
CC1CCN(C(=O)c2ccccc2SCC(=O)NCC2CCCCC2)CC1	7	-24	-7	0	-1	·
C[C@H](CO)N1C[C@H](C)[C@@H](CN(C)S(=O)(=O)c2cccc(C#N)c2)OCc2cn(nn2)CCCC1=O	4	·	-3	2	-3	·
Nc1nonc1-n1nnc(C(=O)N/N=C/c2ccco2)c1-c1ccccc1	-2	-28	-3	2	-9	·
CCOC(=O)c1cnc2nc(COc3ccccc3)[nH]n2c1=O	-1	-1	-1	-1	12*	-3
Cn1c(=O)c2ccccc2n(C)c1=O	·	·	·	1	·	·
NCCCCCc1nnc(SCc2ccc(Cl)c(Cl)c2)o1	3	297	7	0	8.3*	1
CC1CCc2cc(F)ccc2N1C(=O)CCC(=O)O (stereo not given)	-9	-11	-7	-1	9.8*	2
COC(=O)C1=C(C)N(Cc2ccccc2C(F)(F)F)C(=NCc2cccc(C(F)(F)F)c2)NC1CCc1ccccc1 (stereo not given)	·	·	·	-1	·	·
O=C(COC(=O)C1(c2ccc(Cl)cc2)CCCC1)Nc1ncc(C(F)(F)F)cc1Cl	-1	7	-3	0	8.8*	3
Cc1cccc(C(=O)N(NC(=O)Oc2ccccc2)C(C)(C)C)c1	8	-11	5	1	-1	·
CCOC(=O)C1CCCN(C/C=C/c2ccccc2[N+](=O)[O-])C1 (stereo not given)	4	-1	-13	0	7.9*	-1
CCN1CCN(c2ccc(S(=O)(=O)N3CCCCC3)cc2NC(=O)c2cccc(C)c2)CC1	-9	66	2	-1	9.3*	-2
SMILES	PKA-R1A activ	Mot1-301 SUMO	PKA-R2B activ	MsrA inhibitor	bovine MsrA act	MsrA activ conf
COc1cc2c(cc1OC)[C@@]1(c3ccccc3)CCCC[C@H]1[C@@H]2NC(=O)C(F)(F)F	·	·	·	0	·	·
COC(=O)[C@H](Cc1ccccc1)N1C[C@@H](N2CCC[C@H]2C)CS1(=O)=O	·	·	·	1	·	·
O=C1C(=O)c2c(ccc3ccccc23)-c2ccccc21	-10	·	-11	0	12*	8.2*
Oc1c(Cl)cc(Oc2cc(Cl)c(O)c(CN3CCOCC3)c2)cc1CN1CCOCC1	0	·	-8	0	8.7*	-1
O=C(Nc1ccc(O)cc1)/C(=C\C=C\c1ccccc1)NC(=O)c1ccccc1	0	284	4	1	-7	·
CS(=O)(=O)N(CC(=O)Nc1ccccc1C(=O)N1CCOCC1)c1ccc2c(c1)OCO2	-5	3	6	0	0	·
O=S(=O)(c1ccc(F)cc1)c1snnc1-c1ccccc1	3	214	8	1	-3	·
CC[n+]1ccc(C[n+]2ccccc2)c2ccccc21	-9	-13	-4	1	11*	1
COc1ccc(CCNS(=O)(=O)c2ccc(S(=O)(=O)N3CCCC3)cc2)cc1OC	7	-10	1	0	-1	·
CCCS(=O)(=O)N1CCCC(C(=O)N2CCC(Cc3ccccc3)CC2)C1 (stereo not given)	-8	-3	10	-1	7.7*	0
CCOc1ccc(C(=O)NC2CCN(C(=O)NCc3ccccc3)CC2)cc1	-7	-5	-1	0	9.6*	-1
COCCn1nnnc1CN1CCN(c2cccc(C(F)(F)F)c2)CC1	-12	-6	4	-1	8.4*	1
CN(C)S(=O)(=O)c1cccc(-n2sc3ccccc3c2=O)c1	-8	-5	-10	-1	7.7*	8.9*
NC1=C(Cl)C(=O)c2ccc(S(N)(=O)=O)cc2C1=O	0	·	12	1	24*	14*
Cc1ccc(F)c(S(=O)(=O)NC(=O)C2(C)CCN2C(=O)c2cccc3ccccc23)c1 (stereo not given)	·	·	·	0	-2	·
O=C(O)COc1ccccc1/C=N/Nc1ccc(S(=O)(=O)Nc2ccc(Cl)cc2)cc1[N+](=O)[O-]	6	171	6	4	-2	·
CCc1ccc(CN(C)Cc2nc(Cc3cccc(C(F)(F)F)c3)no2)nc1	-2	3	-2	-1	3	·
O=C(C(=O)N1CCN(C(=O)Cc2ccccc2)CC1)c1cccc(C(F)(F)F)c1	·	·	·	0	·	·
CCC(C)[C@H](NC(=O)N1CCC(C)CC1)C(=O)OC (stereo not given in full)	-2	13	0	1	14*	1
Nc1ccccc1SSc1ccccc1N	13	8	0	0	11*	4
O=C(NCc1ccccc1F)C1CC(=O)N(c2ccc3c(c2)OCCO3)C1 (stereo not given)	-7	-2	-5	0	9.5*	-2
O=C(O)c1nn(CC(=O)N2CCN(c3ccccc3)CC2)c(=O)c2ccccc12	-6	-4	-4	0	-1	·
Cc1ccc(C(=O)ON=C2CCN(S(=O)(=O)c3ccccc3)CC2)cc1	2	·	-3	1	7.7*	1
COc1ccc(NC(=O)COC(=O)Cc2coc3cc(OC)ccc23)c(OC)c1	0	-13	-1	0	8.0*	-1
CC(C)=CCCC(C)c1cc(C(=O)NCCc2ccc(O)cc2)c(N)s1 (stereo not given)	·	·	·	1	·	·
CCCCOCCCNC(=O)C[C@@H]1C[C@@]2(C(=O)OCC)CCC=C2N(Cc2ccc(Cl)cc2Cl)C1=O	·	·	·	0	1	·
